# Only some compounds are listed: those with a hit (about 2.8% of all), similar ones and a draw of the others.
# Mcl-1 Bim block: inhibitors of Bim-Mcl-1 interaction, human; Bead-based flow cytometry, Bim peptide-Mcl-1 binding; inhibition, % at 10 µM; 190,000 tested, 0.1% active; AID 1009; in the data active = inhibition above about 40%
# Target sequence (Q07820 whole entry, looked up): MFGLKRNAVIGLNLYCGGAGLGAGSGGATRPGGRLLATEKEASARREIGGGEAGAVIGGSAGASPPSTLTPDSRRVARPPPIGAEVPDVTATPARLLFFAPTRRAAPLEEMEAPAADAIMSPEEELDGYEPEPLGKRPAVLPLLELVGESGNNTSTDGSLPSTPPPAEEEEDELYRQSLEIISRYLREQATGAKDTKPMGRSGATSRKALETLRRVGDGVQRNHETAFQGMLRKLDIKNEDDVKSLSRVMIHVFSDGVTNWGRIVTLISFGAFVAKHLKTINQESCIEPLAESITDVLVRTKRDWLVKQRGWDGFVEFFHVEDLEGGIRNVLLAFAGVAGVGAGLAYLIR
# TNF death inh: blocks TNF-alpha induced death of Jurkat FADD-/- cells; Jurkat FADD-/- TNF necroptosis rescue, ATP luminescence, 24 h; 0 = TNF only, 100 = no-TNF cells; activation (protection from cell death), % at 10 µM; 220,000 tested, 0.068% active; AID 463075;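 active = activation, meaning protection from cell death, of at least 50% relative to plate controls; inactive = activation below 50%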;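 also: necroptosis triggered by 40 ng/mL TNF-alpha added together with compound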
# m-calpain inh: blocks pig calpain II enzyme activity; purified calpain II, fluorogenic peptide substrate, 30 min; inhibition, % at 16 µM; 220,000 tested, 0.37% active; AID 1236;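 active = inhibition above about 50%, limit read from the data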
# L929 necroptosis: blocks zVAD induced death of L929 cells; 220,000 tested, 0.38% active; viability rescue, % at 10 µM; L929 zVAD necroptosis rescue, ATP luminescence, 24 h; with zVAD 60 µM;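 active = activation, scaled between plate controls, above about 75%, limit read from the data; inactive = activation under that limit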
# Mcl1-Bid inh: Mcl-1/Bid interaction inhibition; Q07820; TR-FRET Mcl-1/Bid-Dy647 peptide binding, 1536-well; inhibition, % at 21.7 µM; 220,000 tested, 0.97% active;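 active = compounds that cut the binding signal by more than half at the single screening dose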;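 also: His-tagged Mcl-1 with europium anti-His antibody binding Bid BH3 peptide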
# Mcl1 Noxa PPI: Mcl-1/Noxa interaction inhibition; Q07820; TR-FRET Mcl-1/Noxa peptide binding, 2 h; inhibition, % at 21.7 µM; 220,000 tested, 1.5% active;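 active = compounds that cut the protein-peptide binding signal by more than 50% relative to plate controls in a single-dose test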;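 also: His-tagged Mcl-1 with rhodamine Noxa BH3 peptide and terbium anti-His antibody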
# Hits are given with their value; - = inactive; . = no result given.
SMILES,Mcl-1 Bim block,TNF death inh,m-calpain inh,L929 necroptosis,Mcl1-Bid inh,Mcl1 Noxa PPI
COc1ccccc1Nc1nc(-c2sc(NC(=O)c3ccccc3)nc2C)cs1,-,-,-,-,-,-
COc1ccc(N2CCN(C(c3ccccc3OC)c3nnnn3C3CCCC3)CC2)cc1 (centres undefined),-,-,-,-,-,-
Cn1c(Cc2cccs2)nnc1SCc1nc2ccccc2[nH]1,-,-,-,-,-,-
Cc1ccc2c(c1)CCCN2C(=O)c1ccc2c(c1)OCO2,-,-,50.2,-,-,-
CN(C)N1C(N)=C(C#N)C(c2cccnc2)C2=C1CC(C)(C)CC2=O (centres undefined),-,-,-,-,61.7,-
Cc1cc(C)nc(SCCC(=O)Nc2ccccc2Cl)n1,-,-,-,-,-,-
O=C(NNC(=S)Nc1ccccc1)C1CCCCC1,-,-,-,-,-,-
Nc1cc(S(=O)(=O)N2CCCCC2)ccc1Oc1ccccc1,-,-,51,-,-,-
N#CCSc1nc2sc3c(c2c(=O)n1C1CCCCC1)CCCC3,-,68,-,-,-,-
Cc1noc(NS(=O)(=O)c2ccc(NC(=O)CCN3C(=O)c4ccccc4C3=O)cc2)c1C,-,-,-,-,-,-
COc1ccc(CNC(=O)c2ccc(-c3ccccc3)cc2)cc1,-,-,-,-,-,-
O=C(O/N=C1\CCS(=O)(=O)c2sccc21)c1ccc(F)cc1,-,-,60,-,-,-
COC(=O)c1cc(O)cc(OC)c1C(=O)c1c(O)cc(C)cc1O,.,-,-,-,-,-
O=C(O)c1ccc(N/N=C/c2ccc(-c3ccc(Cl)cc3Cl)o2)cc1,.,-,-,-,-,108
Cc1cc(C(=O)O)ccc1-n1c(C)ccc1C,-,-,-,-,57.0,77.8
O=C(Nc1ccc([N+](=O)[O-])cc1)Nc1ccc(N2CCOCC2)c2nonc12,-,-,-,-,-,94
Cc1nn(CCOc2cccc(Br)c2)c(C)c1[N+](=O)[O-],-,-,-,-,-,-
COc1ccc(OC)c(C(c2nnnn2C2CCCC2)N2CCN(c3ccccc3F)CC2)c1 (centres undefined),-,-,51,-,-,-
O=c1[nH]c(=S)[nH]c(O)c1N=Nc1ccc(-c2ccccc2)cc1[N+](=O)[O-],-,-,-,-,-,91.9
COc1cc(-c2nnc(SCc3cc(=O)oc4cc(O)c(O)cc34)o2)cc(OC)c1OC,-,-,-,-,-,77
O=C(CNC(=O)c1ccc(N2C(=O)c3ccccc3C2=O)cc1)OCC(=O)c1ccc(Cl)cc1,-,-,-,-,-,-
COc1ccc2nc(N3C(=O)/C(=C/c4ccccc4)NC3=S)sc2c1,-,-,-,-,-,64
O=C(CC1S/C(=N/N=C/c2c[nH]c3ccc(OCc4ccccc4)cc23)NC1=O)Nc1ccccc1 (centres undefined),-,-,-,-,58,67
NC(=O)C(=CNc1nc(-c2ccc(Cl)c(Cl)c2)cs1)C(N)=O,.,-,-,-,-,73.3
Cc1nc(NC(=O)c2ccccc2)sc1-c1csc(Nc2cccc(F)c2)n1,-,-,-,-,-,56
SMILES,Mcl-1 Bim block,TNF death inh,m-calpain inh,L929 necroptosis,Mcl1-Bid inh,Mcl1 Noxa PPI
CSc1cnn(Cc2ccccc2)c(=O)c1SCc1ccccc1,-,-,-,-,-,99.1
CCC1=NNc2cccc3c(OC)ccc1c23,-,-,-,-,-,78.1
COC(=O)[C@@H]1CC[C@H](C)[C@@H](c2ccc(C)cc2)N1C(=O)c1ccc(/C=N/O[C@@H](C)c2cn([C@H](CO)Cc3ccccc3)nn2)cc1,-,-,-,-,-,-
Cn1cccc1C(=O)C(=O)Nc1ccc(F)c(F)c1,-,-,-,-,-,-
CN1C(=S)SC2CS(=O)(=O)CC21 (centres undefined),.,-,-,-,-,-
CN(C)C(=O)COc1ccc(Oc2ccccc2)cc1,-,-,-,-,-,-
COc1ccccc1NC(=O)CC(NC1CCCCC1)C(=O)O (centres undefined),-,-,-,-,-,-
COC(=O)CSc1ncnc2c1sc1nc(-c3ccco3)c3c(c12)CC(C)(C)OC3,-,-,-,-,-,76
CCOC(=O)NC(=O)c1cn(CCNCCO)c(=O)[nH]c1=O,-,-,-,-,-,-
CCN(CC)S(=O)(=O)c1ccc2c(c1)nc(CCC(=O)Nc1ccc3c(c1)OCO3)n2CC,-,-,-,-,-,-
Cc1ccc(S(=O)(=O)Nc2ccccc2C(=O)NCc2cccnc2)cc1,-,-,-,-,-,66.1
C#CCOCCOCCOCCNc1nc(N2CCN(C(=O)[C@H]([C@@H](C)CC)n3cc([C@@H](N)CC(C)C)nn3)CC2)nc(N2CCN(C(=O)[C@H](CCCCN)n3cc([C@@H](N)C(C)CC)nn3)CC2)n1 (some centres undefined),-,-,-,-,-,-
O=C(Nn1cnnc1)c1ccccc1CCc1ccccc1,-,-,-,-,97,-
COC(=O)/C=C1\OC(c2ccccc2)=CC1=O,-,-,-,-,-,66.0
COc1cccc(OC)c1C(=O)Nc1ccccc1C(=O)N1CCOCC1,-,-,-,-,83.9,-
Cn1c(CSCc2ccc(Cl)cc2)nnc1SCC(=O)Nc1nc2ccccc2s1,-,-,-,-,62,-
CCn1cnc2cc(NS(=O)(=O)c3ccc(C)cc3)ccc21,-,-,-,-,-,-
O=C(Cn1cc(C(=O)c2ccco2)c2ccccc21)Nc1ccccc1,-,-,61.3,-,-,-
COCC(=O)NC1(c2nnnn2CCOC(=O)Nc2ccc(Cl)cc2)CCCCC1,-,-,-,-,-,-
COc1cccc(CN2CCC(C(=O)N3CCC(C)CC3)CC2)c1,-,-,-,-,-,-
O=c1[nH]c2c(s1)C(c1ccc(O)cc1)C1C3CCC(C3)C1S2 (centres undefined),-,-,-,-,-,54
CC(=O)/C(=C/c1ccccc1)C(=O)Nc1ccccc1C,-,-,-,-,-,-
O=C(CSc1ncn(-c2ccccc2)n1)Nc1nncs1,-,-,-,-,-,-
CCOc1cccc(/C=N/NC(=S)Nc2ccccc2[N+](=O)[O-])c1O,-,-,-,-,-,-
NC(=O)CC[C@@H]1NC(=O)[C@H](CO)NC(=O)c2cc([N+](=O)[O-])cc(I)c2NCCC[C@@H](C(N)=O)NC(=O)[C@H](Cc2ccc(O)cc2)NC1=O,-,-,-,-,-,62
CC(C)c1nnc(NC(=O)Cc2ccc(Br)cc2)s1,-,-,-,.,-,-

# Compound activity from PubChem.
